Laboratory results as given in PubChem BioAssay.

Experiment: small-molecule microarray binders of probe aEGFR, primary screen, biochemical, biotinylated probe, 635/667 nm fluorescence (AID 1097);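 also: probe is a biotinylated anti-EGFR antibody binding compounds printed on slides; score combines fluorescence near 667 nm and signal to noise of each spot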
Conditions: higher = more signal
`COC(=O)c1ccc(OC)c(/C=C\CC(CCc2ccccc2)OC(C)=O)c1` (stereo not given) gave a composite z-score of -0.0899.
For `C[N+](C)(C)CCCC[C@@H]1NC(=O)[C@H]2C[C@@H](C(=O)NCCCCCCN)[C@@H](c3cccc(OCCO)c3)N2C1=O`, the composite z-score was 0.693.
`C/C=C/[C@@H](CCn1cc([C@H](O)c2ccccc2)nn1)[Si](C)(C)c1ccc(OC)cc1` gave a composite z-score of -0.298.
`CCCCCCCCCCC(O)C1C=CC2C(=O)NC(=O)C2N1Nc1ccccn1` (stereo not given) showed a composite z-score of -0.14.
`COC(=O)[C@@]1(Cc2ccc(F)cc2)[C@H]2c3cc(C(=O)N(C)C)n(CCSCCO)c3C[C@H]2CN1C(=O)c1ccccc1` gave a composite z-score of -0.162.
`CC1CC/C=C\[C@H]2OC34C=CCN(Cc5ccccc5)C(=O)[C@H]3N(CCO)C(=O)[C@@H]4C2C(=O)O1` (stereo not given in full) showed a composite z-score of -0.113.
`C=C(COC)C(=O)CC[C@H](OC(=O)c1ccccc1-c1ccccc1C(=O)O)c1ccc(OCCO)cc1` showed a composite z-score of -0.111.
Compound `C=CCC(OC(C)=O)[C@@H]1[C@@H](N(Cc2cc3ccccc3o2)C(=O)Cc2ccc(OC)cc2)c2cc(OCCCO)ccc2N1C(=O)c1ccc(-c2ccccc2)cc1` (stereo not given in full) has a composite z-score of -0.127.
For `CC1CC/C=C\[C@H]2OC34C=CCN(c5ccc(Cl)cc5)C(=O)[C@H]3N(C(CO)C(C)C)C(=O)[C@]4(C)C2C(=O)O1` (stereo not given in full), the composite z-score was -0.233.
In the case of `O=C1O[C@@H](c2ccccc2)[C@@H](c2ccccc2)N2[C@@H](c3ccc(O)cc3)[C@]3(C(=O)Nc4ccc(C#CC5(O)CCCCCC5)cc43)[C@@H](C(=O)N3CCN(c4ncccn4)CC3)[C@H]12`, the composite z-score is reported as -0.0399.
`CC[C@@H]1[C@@H]2C3C(=O)N(CC)C(=O)C3CC(=O)[C@@H]2[C@H](c2ccc(C)cc2)N1S(=O)(=O)c1ccc(C)cc1` (stereo not given in full) gave a composite z-score of -0.0371.
Compound `COCCOC(=O)N1C(=O)[C@@]2(c3cc(C#CCCO)ccc31)[C@H](C(=O)NC[C@H](O)c1ccccc1)[C@H]1C(=O)O[C@H](c3ccccc3)[C@H](c3ccccc3)N1[C@@H]2c1ccccc1OCCO` has a composite z-score of 0.13.
For `C=CCOC(=O)[C@@H]1[C@H]2C(=O)O[C@H](c3ccccc3)[C@H](c3ccccc3)N2[C@H](c2ccc(OCCOC(=O)[C@@H]3C[C@@H]4C(=O)N[C@@H](CCCCNC(C)=O)C(=O)N4[C@@H]3c3ccc(O)cc3)cc2)[C@@]12C(=O)Nc1ccc(I)cc12`, the composite z-score was 0.15.
Work on `CC(C)CCC[C@@H](C)[C@H]1CC[C@@]2(C)C3=C(CC[C@]12C)[C@@]1(C)CC[C@H](OC(=O)c2ccc(N)cc2)C(C)(C)C1CC3` (stereo not given in full) yielded a composite z-score of -0.0238.
`CCCN1C(=O)[C@@H]2Cc3c([nH]c4ccccc34)[C@@H](c3cccc(O)c3)N2C1=O` gave a composite z-score of -0.0424.
Work on `C=CCN1C(=O)[C@@]2(O[C@@H](CCn3cc([C@H](O)c4ccccc4)nn3)[C@H]([Si](C)(C)c3ccc(OC)cc3)[C@H]2C)c2cc(NC(=O)c3ccc(OC)cc3)ccc21` yielded a composite z-score of -0.0564.
Compound `COc1ccc([Si](C)(C)[C@@H]2[C@@H](CC(=O)N(CCO)Cc3ccccc3)O[C@]3(C(=O)N(Cc4ccc(N5CCOC5=O)cc4)c4ccccc43)[C@H]2C)cc1` has a composite z-score of -0.0343.
Compound `COCCOC(=O)N1C(=O)[C@@]2(c3cc(C#Cc4ccc(OC)cc4)ccc31)[C@H](C(=O)N1CCc3cc(OC)c(OC)cc3C1)[C@H]1C(=O)O[C@H](c3ccccc3)[C@H](c3ccccc3)N1[C@@H]2c1ccc(O)cc1` has a composite z-score of -0.0197.
In the case of `CC(C)CNC(=O)[C@@]1(C)c2ccccc2C(=O)N(Cc2ccccc2)[C@H]1c1ccc(CO)cc1`, the composite z-score is reported as -0.285.
In the case of `COc1ccccc1CN1C(=O)c2ccccc2[C@](Cc2ccccc2I)(C(=O)NCCN2CCOCC2)[C@@H]1c1ccc(CO)cc1`, the composite z-score is reported as -0.0502.
With `CCCCCCC#C[Si](O[C@H](c1ccccc1)c1cn(Cc2cccc(Cl)c2)nn1)(C(C)C)C(C)C` the composite z-score was -0.0828.
Work on `COc1ccc([Si](C)(C)[C@@H]2[C@@H](CCO)O[C@]3(C(=O)N(Cc4ccccc4)c4ccc(N5CCCCC5=O)cc43)[C@H]2C)cc1` yielded a composite z-score of -0.0828.
`COC(=O)[C@@]1(Cc2ccc(F)cc2)[C@@H]2[C@@H](CC(=O)[C@H]2CC(=O)C(=O)N2CCCC2)CN1C(=O)c1ccccc1` gave a composite z-score of 0.147.
Work on `COCCOC(=O)N1C(=O)[C@@]2(c3cc(C#CCCO)ccc31)[C@H](c1ccc(OCCO)cc1)N1[C@H](c3ccccc3)[C@H](c3ccccc3)OC(=O)[C@H]1[C@@H]2C(=O)N1CCc2cc(OC)c(OC)cc2C1` yielded a composite z-score of 0.0365.
Compound `C=CC[C@]1(C(=O)NCC(O)CO)N=C(c2ccc(OCCCO)cc2)O[C@H]1c1ccccc1N=[N+]=[N-]` (stereo not given in full) has a composite z-score of -0.142.
